Source: PubChem BioAssay (Tox21)
Results filed as inconclusive are left out. Activity calls are given as the source filed them. Calls come from the whole dose curve; as a rule, active = well fitted curve in the direction sought with a large enough effect in the repeat runs; inconclusive = weak or mixed curves; inactive = no such curve, though single readings can be large; an effect the other way counts as inactive or inconclusive.

How the values were obtained:
[1] = qHTS RealTime-Glo MT Cell Viability Assay in HepG2 cells - 40 hour (AID 1224870); note: nearly all actives have a fitted effect of over 50% in size
Method in brief: (§1)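 HepG2 cells mixed with RealTime-Glo MT reagents (NanoLuc plus cell-permeant prosubstrate) were seeded at 600 cells/well, incubated 5 h at 37 C/5% CO2, then pinned with compounds in DMSO; nonlytic luminescence tracked viability during 40 h treatment.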

[2] = A CellTox Green Cytotoxicity Assay to monitor cytotoxicity in HEK293 cells - 40 hour (AID 1224871); note: nearly all actives have a fitted effect of over 45% in size
Method in brief: (§2)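 Cytotoxicity was tracked continuously in HEK293 cells by a DNA-binding dye excluded from viable cells. Compounds were transferred in DMSO 5 h after seeding; fluorescence was recorded at intervals up to 40 h.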

[3] = qHTS RealTime-Glo MT Cell Viability Assay in HepG2 cells - 8 hour (AID 1224873); note: nearly all actives have a fitted effect of over 55% in size
Method in brief: as §1

[4] = qHTS RealTime-Glo MT Cell Viability Assay in HEK293 cells - 40 hour (AID 1224874); settings: RealTime-Glo luminescence; max response: active compounds read low; note: nearly all actives have a fitted effect of over 50% in size
Method in brief: (§3)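 Nonlytic bioluminescent viability monitoring. HEK293 at 600 cells/well with reagent; 5 h settle; compound transfer by pintool; plates held at 37 C and read at set time points.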

[5] = A CellTox Green Cytotoxicity Assay to monitor cytotoxicity in HEK293 cells - 24 hour (AID 1224875); note: series mostly up to about 77 µM; nearly all actives have a fitted effect of over 45% in size
Method in brief: as §2

[6] = A CellTox Green Cytotoxicity Assay to monitor cytotoxicity in HepG2 cells - 16 hour (AID 1224876); note: nearly all actives have a fitted effect of over 45% in size
Method in brief: (§4)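 Real-time, homogeneous cytotoxicity readout: dead-cell DNA staining by CellTox Green in HepG2 monolayers, fluorescence measured at timed intervals up to 40 h of continuous compound exposure.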

[7] = qHTS RealTime-Glo MT Cell Viability Assay in HepG2 cells - 32 hour (AID 1224877); note: nearly all actives have a fitted effect of over 55% in size
Method in brief: (§5)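 Cells + NanoLuc/prosubstrate dispensed (600 cells/well) → 5 h at 37 C/5% CO2 → compounds in DMSO transferred → 40 h incubation at 37 C, luminescence read at 0, 8, 16, 24, 32, 40 h.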

[8] = A CellTox Green Cytotoxicity Assay to monitor cytotoxicity in HepG2 cells - 24 hour (AID 1224878); note: nearly all actives have a fitted effect of over 45% in size
Method in brief: as §4

[9] = A CellTox Green Cytotoxicity Assay to monitor cytotoxicity in HepG2 cells - 40 hour (AID 1224879); note: nearly all actives have a fitted effect of over 40% in size
Method in brief: as §4

[10] = qHTS RealTime-Glo MT Cell Viability Assay in HEK293 cells - 0 hour (AID 1224880)
Method in brief: as §3

[11] = A CellTox Green Cytotoxicity Assay to monitor cytotoxicity in HEK293 cells - 32 hour (AID 1224881); note: nearly all actives have a fitted effect of over 40% in size
Method in brief: as §2

[12] = A CellTox Green Cytotoxicity Assay to monitor cytotoxicity in HepG2 cells - 0 hour (AID 1224882); note: nearly all actives have a fitted effect of over 35% in size
Method in brief: as §4

[13] = A CellTox Green Cytotoxicity Assay to monitor cytotoxicity in HepG2 cells - 32 hour (AID 1224883); note: nearly all actives have a fitted effect of over 50% in size
Method in brief: as §4

[14] = A CellTox Green Cytotoxicity Assay to monitor cytotoxicity in HEK293 cells - 8 hour (AID 1224884); note: nearly all actives have a fitted effect of over 35% in size
Method in brief: as §2

[15] = qHTS RealTime-Glo MT Cell Viability Assay in HepG2 cells - 16 hour (AID 1224885); note: nearly all actives have a fitted effect of over 50% in size
Method in brief: as §5

[16] = qHTS RealTime-Glo MT Cell Viability Assay in HEK293 cells - 24 hour (AID 1224886)
Method in brief: (§6)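 Tox21 10K qHTS, HEK293, 600 cells/well, RealTime-Glo reagent co-dispensed with cells; 5 h preincubation, compound by pintool, 37 C, luminescence at 0–40 h.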

[17] = qHTS RealTime-Glo MT Cell Viability Assay in HEK293 cells - 8 hour (AID 1224887)
Method in brief: as §3

[18] = A CellTox Green Cytotoxicity Assay to monitor cytotoxicity in HEK293 cells - 16 hour (AID 1224888); note: nearly all actives have a fitted effect of over 35% in size
Method in brief: as §2

[19] = qHTS RealTime-Glo MT Cell Viability Assay in HepG2 cells - 0 hour (AID 1224889); note: nearly all actives have a fitted effect of over 50% in size
Method in brief: as §5

[20] = qHTS RealTime-Glo MT Cell Viability Assay in HEK293 cells - 16 hour (AID 1224872)
Method in brief: as §6
% is set by controls: 0 for no effect and ±100 for the full control effect.

CC(=O)CC(C)(C)C1CCCCC1
inactive: Potency [1] | Potency [2] | Potency [3] | max response [4] 9.93% | Potency [5] | Potency [6] | Potency [7] | Potency [8] | Potency [9] | Potency [10] | Potency [11] | Potency [12] | Potency [13] | Potency [14] | Potency [15] | Potency [16] | Potency [17] | Potency [18] | Potency [19]

CS(=O)(=O)O
inactive: Potency [1] | Potency [2] | Potency [20] | max response [4] 2.93% | Potency [6] | Potency [7] | Potency [8] | Potency [9] | Potency [10] | Potency [12] | Potency [13] | Potency [14] | Potency [15] | Potency [16] | Potency [17] | Potency [18] | Potency [19]

CCCN1CCCC[C@H]1C(=O)Nc1c(C)cccc1C
inactive: Potency [1] | Potency [2] | Potency [20] | Potency [5] | Potency [6] | Potency [7] | Potency [10] | Potency [11] | Potency [12] | Potency [14] | Potency [15] | Potency [16] | Potency [17] | Potency [19]

NS(=O)(=O)c1ccc(C(=O)O)cc1
inactive: Potency [1] | Potency [2] | Potency [20] | max response [4] -0.921% | Potency [5] | Potency [6] | Potency [7] | Potency [9] | Potency [10] | Potency [12] | Potency [13] | Potency [14] | Potency [15] | Potency [16] | Potency [17] | Potency [18] | Potency [19]

NC(=O)c1ccc([N+](=O)[O-])cc1
inactive: Potency [1] | Potency [2] | Potency [3] | max response [4] 2.32% | Potency [5] | Potency [6] | Potency [7] | Potency [8] | Potency [9] | Potency [10] | Potency [11] | Potency [12] | Potency [13] | Potency [14] | Potency [15] | Potency [16] | Potency [17] | Potency [19]

COC(=O)c1ccc(C)cc1C1=NC(C)(C(C)C)C(=O)N1 (configuration not stated)
inactive: Potency [1] | Potency [2] | Potency [20] | max response [4] 5.2% | Potency [6] | Potency [7] | Potency [8] | Potency [9] | Potency [10] | Potency [12] | Potency [13] | Potency [14] | Potency [15] | Potency [16] | Potency [17] | Potency [18] | Potency [19]

Cc1cc(O)cc2c1O[C@](C)(CCC[C@H](C)CCC[C@H](C)CCCC(C)C)CC2
inactive: Potency [1] | Potency [2] | Potency [3] | max response [4] 5.25% | Potency [5] | Potency [6] | Potency [7] | Potency [8] | Potency [9] | Potency [10] | Potency [11] | Potency [12] | Potency [13] | Potency [14] | Potency [15] | Potency [16] | Potency [17] | Potency [18] | Potency [19]

C[C@H](NC(CCc1ccccc1)C(=O)O)C(=O)N1CCC[C@H]1C(=O)O (some centres not stated)
inactive: Potency [1] | Potency [2] | Potency [20] | max response [4] -70.9% | Potency [5] | Potency [6] | Potency [7] | Potency [8] | Potency [9] | Potency [11] | Potency [13] | Potency [14] | Potency [15] | Potency [16] | Potency [17] | Potency [18] | Potency [19]

N[C@H](C(=O)O)c1ccc(O)cc1
inactive: activity change, negative = cytotoxic [1] 1.99% [at 15.8 µM] | Potency [2] | viability change, negative = cytotoxic [3] 0.244% [at 15.8 µM] | max response [4] 2.28% | activity change [5] 0.19% [at 15.8 µM, active compounds read high] | cytotoxicity increase [6] -12.1% [at 15.8 µM] | activity change, negative = cytotoxic [7] 3.27% [at 15.8 µM] | cytotoxicity [8] -8.13% [at 15.8 µM] | cytotoxicity increase [9] -4.58% [at 15.8 µM] | activity change, negative = cytotoxicity [10] -0.65% [at 15.8 µM] | cytotoxicity [12] -7.08% [at 15.8 µM] | cytotoxicity increase [13] -6.23% [at 15.8 µM] | cytotoxicity increase [14] 0.0185% [at 15.8 µM] | activity change, negative = cytotoxic [15] 1.01% [at 15.8 µM] | activity change, negative = cytotoxicity [16] 1.77% [at 15.8 µM] | activity change, negative = cytotoxicity [17] 4.01% [at 15.8 µM] | activity change [18] 0.584% [at 15.8 µM, active compounds read high] | activity change, negative = cytotoxicity [19] 1.28% [at 15.8 µM]

CCCCCSCCCCC
inactive: Potency [1] | Potency [2] | Potency [20] | max response [4] -8.65% | Potency [6] | Potency [7] | Potency [8] | Potency [9] | Potency [10] | Potency [12] | Potency [13] | Potency [14] | Potency [15] | Potency [16] | Potency [17] | Potency [19]

O=[N+]([O-])c1ccc(F)cc1F
inactive: Potency [1] | Potency [2] | Potency [20] | max response [4] 9.7% | Potency [5] | Potency [6] | Potency [7] | Potency [9] | Potency [11] | Potency [12] | Potency [13] | Potency [14] | Potency [15] | Potency [16] | Potency [17] | Potency [19]

CC/C=C\CC/C=C/CO
inactive: Potency [1] | Potency [2] | Potency [20] | max response [4] 6.89% | Potency [5] | Potency [6] | Potency [7] | Potency [8] | Potency [9] | Potency [11] | Potency [13] | Potency [14] | Potency [15] | Potency [16] | Potency [17] | Potency [18] | Potency [19]

OCCCC1CCCCC1
inactive: Potency [1] | Potency [2] | Potency [3] | max response [4] 11.3% | Potency [5] | Potency [6] | Potency [7] | Potency [8] | Potency [9] | Potency [10] | Potency [11] | Potency [12] | Potency [14] | Potency [15] | Potency [16] | Potency [17] | Potency [19]
